For seven compounds, Potency, outcome and activity change, negative = cytotoxicity results are on record in PubChem BioAssay (Tox21).

Molecules are shown by their SMILES. Results filed as inconclusive are left out. More than one record can exist for a structure, and the calls need not agree. Calls of active or inactive are those of the source. Unless noted, the call rests on the fitted dose curve; in most records, active means well fitted curve in the direction sought with a large enough effect in the repeat runs; inconclusive means weak or mixed curves; inactive means no such curve, though single readings can be large; an effect the other way counts as inactive or inconclusive.

Assay [1] is described as follows: qHTS assay to identify small molecule antagonists of the sonic hedgehog signaling (Shh) pathway (AID 1259369; calls by dose curve; further: nearly all actives have a fitted effect of over 45% in size; further: potency means the concentration at half of the fitted maximal effect). In outline: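 Stable Gli1-Luc reporter NIH/3T3 clone; quantitative HTS in stimulated mode with conditioned medium. Luminescence measured after 24hr compound treatment at 37 C.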
For assay [2], the target named is Estrogen receptor beta (Homo sapiens) (UniProt Q92731). As to the kind of experiment: qHTS assay to identify small molecule agonists of the estrogen receptor beta (ER-beta) signaling pathway (AID 1259377; active means well fitted activation curve with a large enough effect in the signal ratio in the repeat runs, not every such curve was filed as active; the % refers to the signal ratio). In outline:
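qHTS in ER-beta-UAS-bla HEK293T cells: 6 hr settling, then 16 hr compound at 37C, then LiveBLAzer substrate 2 h at RT before fluorescence reading.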
(qHTS replaces the single test concentration by a dilution series.)

The target is the same in assay [3]. The assay is described as follows: qHTS assay to identify small molecule antagonists of the estrogen receptor beta (ER-beta) signaling pathway (AID 1259378; active means well fitted inhibition curve with a large enough effect in the signal ratio in the repeat runs, not every such curve was filed as active; the % refers to the signal ratio). The method, boiled down: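 ER-beta-UAS-bla HEK293T (GripTite) cells in 2% charcoal-stripped FBS medium were preincubated 6 hr at 37C, dosed with compound, then stimulated with 1 nM E2 (final) for 16 hr; beta-lactamase reporter read by B/G FRET fluorescence after 2 hr substrate loading.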

Assay [4] in a line: qHTS assay to identify small molecule agonists of the estrogen receptor beta (ER-beta) signaling pathway - cell viability counter screen (AID 1259380). Further: nearly all actives have a fitted effect of over 30% in size. The method, boiled down:
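Steps: plate ER-beta-UAS-bla HEK293T cells, rest 6 hr; add compounds in DMSO; incubate 16 hr at 37C, 5% CO2; add FRET substrate 2 hr; add CellTiter-Glo, wait 30 min at room temperature; read luminescence.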

The nature of assay [5]: qHTS assay to identify small molecule antagonists of the estrogen receptor beta (ER-beta) signaling pathway - cell viability counter screen (AID 1259382). Further: series mostly up to about 92 µM; nearly all actives have a fitted effect of over 55% in size. The method, boiled down: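 Viability is scored by CellTiter-Glo luminescence (30 min, room temperature) in ER-beta-UAS-bla HEK293T wells already read for reporter fluorescence. Compound exposure lasts 16 hr at 37C alongside 1nM 17-beta-estradiol in charcoal-stripped serum medium.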

The nature of assay [6]: qHTS assay to identify small molecule agonists or antagonists of the thyroid stimulating hormone receptor (TSHR) signaling pathway - wild type cell line counter screen (AID 1259384; calls by dose curve). The method, boiled down:
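Wild-type HEK293 cells were plated 18 h at 37 C/5% CO2, pin-dosed with compound plus Ro20-1724 medium, held 30 min at room temperature, then given cAMP-d2 and anti-cAMP-cryptate; fluorescence was read after 1 h. Fifteen concentrations, triplicate.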

Assay [7] concerns the target Thyrotropin receptor (Homo sapiens) (UniProt P16473). As to the kind of experiment: qHTS assay to identify small molecule antagonists of the thyroid stimulating hormone receptor (TSHR) signaling pathway (AID 1259385; calls by dose curve; further: nearly all actives have a fitted effect of over 20% in size). The method, boiled down: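 TSHR-HEK293 cells were plated and held 18 h at 37C/5% CO2, then given compound plus Ro20-1724 and stimulated with TSH at 1.5 ng/mL final. After 30 min at room temperature, cAMP was detected with cAMP-d2/anti-cAMP-cryptate (1 h) by fluorescence.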

The nature of assay [8]: qHTS assay to identify small molecule agonists of the estrogen receptor alpha (ER-alpha) signaling pathway in the presence of an antagonist - cell viability counter screen (AID 1259386).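 Further: series mostly up to about 92 µM; cells exposed to compounds for 22 h at 37 °C before the viability read; nearly all actives have a fitted effect of over 30% in size.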 In outline:
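In this counter screen, compound effects on VM7Luc4E2 viability were tested in the presence of the antagonist ICI-182,780 at 10.0nM final. Compounds were dosed at 15 concentrations, exposure lasted 22hr, and the CellTiter-Fluor signal was read.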

Assay [9] addresses Progesterone receptor (Homo sapiens) (UniProt P06401). As to the kind of experiment: qHTS assay to identify small molecule agonists of the progesterone receptor (PR) signaling pathway (AID 1346784; calls by dose curve; further: nearly all actives have a fitted effect of over 30% in size; further: potency means the concentration at half of the fitted maximal effect). In outline:
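Fluorescence from LiveBLAzer B/G FRET substrate cleavage (2 hr, RT) reported PR activation in PR-UAS-bla HEK 293T cells treated 16 hr at 37C/5% CO2 with compounds; medium contained 2% charcoal-stripped FBS.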

For assay [10] the target is unchanged. The assay is described as follows: qHTS assay to identify small molecule antagonists of the progesterone receptor (PR) signaling pathway (AID 1346795; active means well fitted inhibition curve with a large enough effect in the signal ratio in the repeat runs, not every such curve was filed as active; the % refers to the signal ratio). In outline:
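Fluorescence intensity measured 2 hr after adding beta-lactamase FRET substrate to PR-UAS-bla HEK293T cells that had been co-treated 16 hr with compound and 1 nM R5020 (final concentration) in 2% charcoal-stripped FBS.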

Assay [11] is described as follows: qHTS assay to identify small molecule antagonists of the progesterone receptor (PR) signaling pathway - cell viability counter screen (AID 1346798). Further: series mostly up to about 92 µM; nearly all actives have a fitted effect of over 50% in size. The method, boiled down: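 CellTiter-Glo luminescence; PR-UAS-bla HEK293T, 3,000 cells/well; compound + R5020, 16 hr, 37C/5% CO2; 30 min RT before read.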
Assay [12] is described as follows: qHTS assay to identify small molecule agonists of the progesterone receptor (PR) signaling pathway - cell viability counter screen (AID 1346799; calls by dose curve; further: nearly all actives have a fitted effect of over 45% in size). In outline: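 In parallel with the beta-lactamase readout, cytotoxicity toward PR-UAS-bla HEK293T cells was measured by CellTiter-Glo luminescence following 16 hr compound incubation in 2% charcoal-stripped FBS medium.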

Assay [13] can be described thus: qHTS assay to identify small molecule antagonists of the TGF-beta/Smad signaling pathway - cell viability counter screen (AID 1346824). Further: nearly all actives have a fitted effect of over 50% in size. In outline:
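SBE-bla HEK 293T cells were plated overnight at 37 C, then given compounds in DMSO plus TGF-beta1 (added as 0.25 ng/mL solution) for 5 hr. After the bla read, CellTiter-Glo was added to the same wells and luminescence read after 30 min at room temperature.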

The nature of assay [14]: qHTS assay to identify small molecule agonists of the TGF-beta/Smad signaling pathway - cell viability counter screen (AID 1346829). Further: top concentration of the series differs between compounds; nearly all actives have a fitted effect of over 45% in size. The method, boiled down: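 HEK 293T SBE-bla line, 5 hr compound exposure at 37 C, multiplexed CellTiter-Glo viability read by luminescence.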
Assay [15] can be described thus: qHTS assay to identify small molecule agonists of the TGF-beta/Smad signaling pathway (AID 1346859; active means well fitted activation curve with a large enough effect in the signal ratio in the repeat runs, not every such curve was filed as active; the % refers to the signal ratio; further: series mostly up to about 77 µM). The method, boiled down: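 After overnight seeding, SBE-bla HEK 293T cells are dosed with compounds in DMSO and kept 5 hr at 37 C, 5% CO2. LiveBLAzer-type FRET substrate is then applied for 2 hr at room temperature.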
Assay [16] addresses Thyrotropin-releasing hormone receptor (Homo sapiens) (UniProt P34981). The assay is described as follows: qHTS assay to identify small molecule antagonists of the thyrotropin-releasing hormone receptor (TRHR) signaling pathway (AID 1346877; active means well fitted inhibition curve with a large enough effect in the repeat runs, not every such curve was filed as active; further: series mostly up to about 51 µM). The method, boiled down:
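Kinetic fluorescence (3 min, 1 s resolution) following stimulation with TRH at 1 nM final; HEK293 cells bearing human TRHR; 5 min compound preincubation at RT; concentration-response over 15 points, triplicates.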

For assay [17] the target is unchanged. The assay is described as follows: qHTS assay to identify small molecule agonists of the thyrotropin-releasing hormone receptor (TRHR) signaling pathway (AID 1346891; calls by dose curve;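 further: HEK293 cells expressing TRHR with calcium dye readout; series mostly up to about 58 µM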). The method, boiled down:
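Compounds were tested as agonists at 15 concentrations, in triplicate, on TRHR-Hek293 cells; calcium-sensitive dye fluorescence was recorded for 3 min following addition.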

The nature of assay [18]: qHTS assay to identify small molecule agonists of the androgen receptor (AR) signaling pathway in the presence of an antagonist - cell viability counter screen (AID 1259379).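 Further: MDA-kb2 human breast cancer cells carrying an MMTV luciferase reporter; series mostly up to about 92 µM; nearly all actives have a fitted effect of over 25% in size.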 The method, boiled down:
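Nilutamide-containing (3.0uM final) MDA-kb2 cultures, 3,000 cells/well, were treated with compounds across 15 concentrations. After 16 hr at 37C with no CO2, cell viability was determined by CellTiter-Fluor fluorescence in the luciferase assay wells.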

Assay [19] addresses Androgen receptor (Homo sapiens) (UniProt P10275). As to the kind of experiment: qHTS assay to identify small molecule agonists of the androgen receptor (AR) signaling pathway in the presence of an antagonist (AID 1259381; calls by dose curve; further: nearly all actives have a fitted effect of over 15% in size; further: potency means the concentration at half of the fitted maximal effect). In outline: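 Reporter-gene luminescence from MDA-kb2 cells exposed 16hr at 37C (0% CO2) to 15-point compound titrations with 3.0uM final nilutamide as AR antagonist.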
On the % scale 0 is the no-effect control and ±100 the full control effect.

Sequence of Thyrotropin receptor (Homo sapiens) (P16473 whole entry, looked up): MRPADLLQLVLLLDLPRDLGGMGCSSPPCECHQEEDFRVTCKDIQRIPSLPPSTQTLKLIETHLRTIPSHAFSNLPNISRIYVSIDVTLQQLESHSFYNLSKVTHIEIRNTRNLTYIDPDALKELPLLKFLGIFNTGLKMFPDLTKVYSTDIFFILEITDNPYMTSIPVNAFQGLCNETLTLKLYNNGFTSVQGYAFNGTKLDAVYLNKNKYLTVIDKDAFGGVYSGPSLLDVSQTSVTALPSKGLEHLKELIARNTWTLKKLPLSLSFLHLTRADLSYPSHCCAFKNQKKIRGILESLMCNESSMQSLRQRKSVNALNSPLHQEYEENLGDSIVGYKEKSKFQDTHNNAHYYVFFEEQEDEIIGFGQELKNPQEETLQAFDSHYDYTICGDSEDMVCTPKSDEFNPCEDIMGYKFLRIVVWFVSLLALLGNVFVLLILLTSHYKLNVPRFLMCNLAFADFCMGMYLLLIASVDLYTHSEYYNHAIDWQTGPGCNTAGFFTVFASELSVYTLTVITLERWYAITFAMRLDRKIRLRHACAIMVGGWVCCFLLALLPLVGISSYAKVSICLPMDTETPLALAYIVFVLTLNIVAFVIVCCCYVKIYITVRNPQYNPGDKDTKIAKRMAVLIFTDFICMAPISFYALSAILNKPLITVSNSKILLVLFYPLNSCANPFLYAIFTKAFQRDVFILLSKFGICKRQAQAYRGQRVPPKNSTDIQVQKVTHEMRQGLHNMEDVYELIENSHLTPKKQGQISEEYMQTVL
Sequence of Progesterone receptor (Homo sapiens) (P06401 whole entry, looked up): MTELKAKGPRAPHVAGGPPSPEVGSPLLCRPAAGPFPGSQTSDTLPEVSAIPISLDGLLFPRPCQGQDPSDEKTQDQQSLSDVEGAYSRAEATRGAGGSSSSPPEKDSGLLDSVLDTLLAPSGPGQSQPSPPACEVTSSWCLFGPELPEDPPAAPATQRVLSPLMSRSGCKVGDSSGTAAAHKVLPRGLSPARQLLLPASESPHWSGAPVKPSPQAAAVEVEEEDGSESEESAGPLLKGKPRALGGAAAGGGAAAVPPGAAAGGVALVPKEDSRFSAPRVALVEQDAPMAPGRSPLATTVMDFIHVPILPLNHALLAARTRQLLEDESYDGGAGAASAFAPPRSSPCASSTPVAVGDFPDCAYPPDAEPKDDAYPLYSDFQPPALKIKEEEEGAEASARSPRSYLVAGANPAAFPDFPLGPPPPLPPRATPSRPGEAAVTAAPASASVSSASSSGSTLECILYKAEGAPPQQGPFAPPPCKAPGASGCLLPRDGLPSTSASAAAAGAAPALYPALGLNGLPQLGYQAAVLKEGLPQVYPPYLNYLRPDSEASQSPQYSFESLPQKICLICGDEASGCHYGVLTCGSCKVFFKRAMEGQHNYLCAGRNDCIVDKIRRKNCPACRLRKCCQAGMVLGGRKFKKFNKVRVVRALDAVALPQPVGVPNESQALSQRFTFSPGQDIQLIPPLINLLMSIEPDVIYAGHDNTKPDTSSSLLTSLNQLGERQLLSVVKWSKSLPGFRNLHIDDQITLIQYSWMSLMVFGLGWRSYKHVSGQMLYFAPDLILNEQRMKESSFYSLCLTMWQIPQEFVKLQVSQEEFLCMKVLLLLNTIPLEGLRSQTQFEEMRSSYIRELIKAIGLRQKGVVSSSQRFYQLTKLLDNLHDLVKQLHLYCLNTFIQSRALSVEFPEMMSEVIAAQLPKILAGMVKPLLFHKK
Sequence of Thyrotropin-releasing hormone receptor (Homo sapiens) (P34981 whole entry, looked up): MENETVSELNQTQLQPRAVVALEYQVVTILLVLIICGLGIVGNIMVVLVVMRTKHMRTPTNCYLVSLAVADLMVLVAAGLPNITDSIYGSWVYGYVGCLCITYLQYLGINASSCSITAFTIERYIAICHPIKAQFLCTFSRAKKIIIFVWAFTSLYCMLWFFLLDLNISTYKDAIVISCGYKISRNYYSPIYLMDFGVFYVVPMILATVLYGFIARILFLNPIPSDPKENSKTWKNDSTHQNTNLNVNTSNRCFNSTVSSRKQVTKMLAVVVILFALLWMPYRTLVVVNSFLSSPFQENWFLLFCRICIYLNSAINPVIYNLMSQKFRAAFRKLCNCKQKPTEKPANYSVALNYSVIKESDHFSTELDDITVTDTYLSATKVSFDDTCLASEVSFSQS
Sequence of Estrogen receptor beta (Homo sapiens) (Q92731 whole entry, looked up): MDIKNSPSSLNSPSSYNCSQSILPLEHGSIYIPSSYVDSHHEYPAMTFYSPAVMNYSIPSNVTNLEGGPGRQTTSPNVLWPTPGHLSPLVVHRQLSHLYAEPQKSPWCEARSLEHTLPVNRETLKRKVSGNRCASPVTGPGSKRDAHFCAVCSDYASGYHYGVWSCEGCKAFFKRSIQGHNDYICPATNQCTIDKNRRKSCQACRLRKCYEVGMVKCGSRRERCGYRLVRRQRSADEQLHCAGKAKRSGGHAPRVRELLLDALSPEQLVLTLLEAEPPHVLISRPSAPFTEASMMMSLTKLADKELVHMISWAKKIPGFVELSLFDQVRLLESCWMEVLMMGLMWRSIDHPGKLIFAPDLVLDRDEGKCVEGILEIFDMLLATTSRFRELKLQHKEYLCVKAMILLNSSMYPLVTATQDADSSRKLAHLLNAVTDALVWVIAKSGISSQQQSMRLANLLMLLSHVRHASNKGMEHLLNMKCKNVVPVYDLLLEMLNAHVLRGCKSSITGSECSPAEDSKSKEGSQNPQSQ
Sequence of Androgen receptor (Homo sapiens) (P10275 whole entry, looked up): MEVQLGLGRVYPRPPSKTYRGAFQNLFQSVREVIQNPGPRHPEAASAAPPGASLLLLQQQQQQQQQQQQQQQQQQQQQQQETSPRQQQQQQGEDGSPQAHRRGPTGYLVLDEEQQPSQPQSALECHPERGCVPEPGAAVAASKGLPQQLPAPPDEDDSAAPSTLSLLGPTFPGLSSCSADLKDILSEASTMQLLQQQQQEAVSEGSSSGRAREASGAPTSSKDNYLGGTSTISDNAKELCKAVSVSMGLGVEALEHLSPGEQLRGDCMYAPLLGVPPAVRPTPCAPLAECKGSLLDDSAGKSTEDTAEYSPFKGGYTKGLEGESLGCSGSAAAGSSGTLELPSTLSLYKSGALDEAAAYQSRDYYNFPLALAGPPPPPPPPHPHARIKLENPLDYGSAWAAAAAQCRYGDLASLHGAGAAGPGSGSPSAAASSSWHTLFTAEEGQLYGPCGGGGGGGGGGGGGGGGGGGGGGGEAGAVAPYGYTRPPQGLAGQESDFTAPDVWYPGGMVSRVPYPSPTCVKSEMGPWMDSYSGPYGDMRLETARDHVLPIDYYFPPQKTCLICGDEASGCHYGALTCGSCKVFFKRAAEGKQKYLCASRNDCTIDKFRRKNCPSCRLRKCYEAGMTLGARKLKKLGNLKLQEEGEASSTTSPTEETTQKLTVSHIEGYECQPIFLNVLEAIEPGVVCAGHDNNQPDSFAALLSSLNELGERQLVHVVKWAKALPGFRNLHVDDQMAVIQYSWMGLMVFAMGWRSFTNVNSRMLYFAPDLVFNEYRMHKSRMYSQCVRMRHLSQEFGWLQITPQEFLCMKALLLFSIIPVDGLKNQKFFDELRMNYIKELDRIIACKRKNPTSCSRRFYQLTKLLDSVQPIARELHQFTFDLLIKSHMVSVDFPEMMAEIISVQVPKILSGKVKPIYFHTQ

For `NCc1cccc(CN)c1`, the Potency result in assay [1], in [2], in [3], in assay [4], in [5] and in assay [8] was “inactive” throughout. In addition, the Potency result in [9], in assay [10], in [11], in assay [12], in assay [13] and in [14] was “inactive” in each case. Moreover, the Potency result in [17] is “inactive”. The compound was classed as inactive in assay [6], in assay [7], in [15] and in assay [16].

For `Cc1ccc(N)c(S(=O)(=O)O)c1`, the Potency result in [1], in assay [2], in assay [3], in assay [18], in assay [4] and in assay [5] was “inactive” throughout. Moreover, the Potency entry in assay [8], in assay [9], in [10], in assay [11], in [12] and in assay [14] was “inactive” in each case. Further, the Potency result in assay [17] is “inactive”. Moreover, the outcome in [6], in assay [7], in assay [15] and in assay [16] was inactive.

With `CCC(=O)O`, the Potency entry in [1], in assay [18], in assay [4], in assay [5], in assay [8] and in [11] was “inactive” in each case. Moreover, the Potency result in assay [14] was “inactive”. Also, the activity change, negative = cytotoxicity in [12] is -3.72% [at 19 µM] (inactive). The outcome in assay [15] was inactive.

As for `CCCCCCCCCCC=CC1CC(=O)OC1=O` (stereo unspecified), the Potency entry in assay [1], in [18], in assay [4], in assay [5], in assay [8] and in [9] was “inactive” in each case. Besides, the Potency entry in [11], in assay [12] and in assay [14] was “inactive” each time. Moreover, the compound was called inactive in assay [6] and in assay [15].

On to `O=C(O)c1cc(-c2ccccc2)nc2ccccc12`, for which the Potency entry in [1], in [18], in assay [4], in assay [5], in [8] and in assay [11] was “inactive” in each case. For the same compound, the Potency entry in assay [12], in [14] and in assay [17] was “inactive” in each case. For the same compound, the Potency in [19] is 55.1 µM (active) and inactive; in assay [9], 779 nM (active) and inactive. The compound was classed as inactive in assay [6], in [7], in [15] and in [16].

Consider `CCOC(=O)C1OC1c1ccccc1` (stereo unspecified), for which the Potency entry in assay [1], in assay [18], in [5], in assay [8], in assay [9] and in assay [11] was “inactive” in each case. Besides, the Potency result in assay [12], in assay [13], in assay [14] and in [17] was “inactive” each time. Besides, the result in assay [15] and in [16] was inactive.

Take `CC1CC(OC(=O)c2ccccc2O)CC(C)(C)C1` (stereo unspecified): the Potency in assay [1] is 27 µM (active) and inactive. Also, the Potency result in [18], in [4], in [5], in assay [8], in [9] and in assay [11] was “inactive” each time. For the same compound, the Potency result in [12], in assay [13], in [14] and in assay [17] was “inactive” throughout. The call in assay [6], in assay [7], in [15] and in assay [16] was inactive.
